Reference: PubChem BioAssay (NCI)
About 83,000 compounds went through this panel and 20% of them were active in at least one assay; those are over-represented in the sample as a whole.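 Assay: single dose, 48 h. Readout: percent growth (0 = no net growth; negative = cell death). Active: <10.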 Calls of active or inactive are those of the source.

The molecules below were run on HL-60(TB) leukemia (assay: NCI-60 one-dose screen, 48 h (100 = growth as untreated, 0 = no growth, -100 = all killed)). Settings: 10 µM unless noted.

Row | SMILES | growth
1 | CCOC(=O)C1=C(C)NC(SCc2nnc(-c3ccc(Cl)cc3)o2)=NC1c1ccc(Cl)cc1 (stereo not given) | 21.4% (inactive)
2 | CSc1ncc2ncn(C3OC(CO)C(O)C3O)c2n1 (stereo not given) | 114% (inactive)
3 | CCOC(=O)c1c(NC(=O)c2ccc(OC)cc2)sc2c(CN(C)C)c(O)ccc12 | 1.3% (active)
4 | Cc1ccc(-c2cnc3sc(C(=O)NCCc4ccccc4)c(C)n23)cc1 | 97.9% (inactive)
5 | O=C1Nc2ccccc2C1=NC1CCCCC1 | 110% (inactive)
6 | O=C(O)CCN1CCN(c2cccc(Cl)c2)CC1 | 97% (inactive)
7 | Cc1cc(C)nc(SC2=C(Nc3ccc(O)cc3)C(=O)N(Cc3ccccc3)C2=O)n1 | 60.6% [40 µM] (inactive)
8 | CCCc1cc2c(=O)c(C(=O)OC)c[nH]c2cc1N(CC)CC | 91.6% (inactive)
9 | O=C(NC1CCOCC1)c1ccc2c(c1)CN(c1ncc(Cc3cccc(-n4cccn4)c3)s1)CC2 | 68.7% (inactive)
10 | NC(N)=N/N=C\c1cccc(OCc2ccccc2)c1 | 55.5% (inactive)
11 | CC1=CC[C@@H]2CC[C@]3(C)[C@H](CC[C@@H]4[C@@]5(C)CCCNC(C)(C)[C@@H]5CC[C@]43C)[C@H]2[C@@H]1C | 21.7% (inactive)
12 | O=C(C(Br)C(Br)c1ccccc1)C(Br)C(Br)c1ccccc1 (stereo not given) | -49.7% (active)
13 | NC(=NCCCOc1ccc(F)cc1)Nc1ccc(Cl)c(Cl)c1 | 48.2% (inactive)
14 | O=C(CCCCCCN1CC(=O)N2[C@@H](c3ccccc3Cl)c3[nH]c4ccccc4c3C[C@H]2C1=O)NO | 55% (inactive)
15 | COc1cccc(NC(=O)Nc2ccc(Nc3ncnc4[nH]c(C)c(C)c34)cc2)c1 | 104% (inactive)
